This note sets out measurements from PubChem BioAssay (NCI).

Several values for one entry are separate records, joined by “and”; a condition that tells them apart may be missing. Equal values may be shown once. This is part of a sample that, as a whole, favours compounds with a hit. Of some 79,000 tested, about 15% had one in any assay. More than one record can exist for a structure, and the calls need not agree. Activity calls are given as the source filed them. Cut-off read from the data, not from the text of the source: active = growth inhibition above about 70%; inactive = the rest.

A short description of this assay: NCI Yeast Anticancer Drug Screen. Data for the bub3 strain (AID 167). The note with it: S. cerevisiae bub3 mutant strain, stronger effect = higher value. On the procedure: Growth inhibition of yeast strains with defined genetic alterations is measured as a screen for potential anti-cancer activity. Selected strains with alterations in DNA damage repair or cell cycle control were exposed to compounds and growth inhibition was measured relative to vehicle treated controls. The strain used in this assay is bub3

Setting [1] is: at 5.0 µM (retest, dose inferred, filed as 0.5).
Where [2] appears, read: at 50.0 µM (retest, dose inferred, filed as 5.0).

Turning to `NNC(=O)CCc1cc2ccccc2c2ccccc12`, the growth inhibition was -7% (inactive) (at 1.2 µM); -8% (inactive) (at 3.7 µM); 50% (inactive) under setting [1]; -9% (inactive) (at 11.0 µM); 18% (inactive) (at 33.0 µM); 98% (active) under setting [2]. Moreover, the growth inhibition is, setting by setting: (at 50.0 µM) 98.8% (active); (at 100.0 µM) 99% (active).

Regarding `Cc1ccc(Sc2ccccc2N)cc1`, the growth inhibition by setting is: (at 1.2 µM) -6% (inactive); (at 3.7 µM) -2% (inactive); under setting [1], 34% (inactive) and 40% (inactive); (at 11.0 µM) -10% (inactive); (at 33.0 µM) 24% (inactive); under setting [2], 94% (active) and 81% (active). The growth inhibition (at 50.0 µM) is 92% (active) and the growth inhibition (at 100.0 µM) is 98% (active).

`Cc1ccc(N=Nc2ccc(O)c(=O)cc2)cc1`: the growth inhibition reads like this: (at 1.2 µM) -6% (inactive); (at 3.7 µM) 3% (inactive); under setting [1], 6% (inactive); (at 11.0 µM) 49% (inactive); (at 33.0 µM) 90% (active); under setting [2], 91% (active). The growth inhibition (at 50.0 µM) was -6.8% (inactive) and 87.5% (active); the growth inhibition (at 100.0 µM) is 92% (active).

With `CC(=O)Nc1ccc2c(c1)Cc1cc(N=C3C=CC(=O)O3)ccc1-2`, the growth inhibition by setting is: (at 1.2 µM) -1% (inactive); (at 3.7 µM) 7% (inactive); under setting [1], 32% (inactive); (at 11.0 µM) 72% (active); (at 33.0 µM) 99% (active); under setting [2], 99% (active). Further, the growth inhibition is, setting by setting: (at 50.0 µM) 29.5% (inactive); (at 100.0 µM) 98% (active).

On to `CC1OC(O[C@H]2/C=C/C=C/C=C/C=C/C=C/C=C/C=C/[C@H](C)[C@@H](O)[C@@H](C)[C@H](C)OC(=O)C[C@H](O)C[C@H](O)CC[C@@H](O)[C@H](O)C[C@H](O)C[C@]3(O)C[C@H](O)[C@@H](C(=O)O)[C@H](C2)O3)C(O)C(N)C1O` (stereo not given in full), for which the growth inhibition is, setting by setting: (at 1.2 µM) -19% (inactive); (at 3.7 µM) 19% (inactive); under setting [1], 14% (inactive); (at 11.0 µM) 98% (active); (at 33.0 µM) 98% (active); under setting [2], 99% (active). Also, the growth inhibition by setting is: (at 50.0 µM) 98.8% (active); (at 100.0 µM) 98% (active).
